From PubChem
ADAM10 inh = inhibitors of human ADAM10 | O14672 | recombinant ADAM10, EDANS/DABCYL FRET peptide cleavage, 3 h | inhibition, % at 7 µM | 0.62% of 370,000 active;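 active = inhibition above a per-campaign cutoff equal to the mean of compounds falling between control-based bounds plus 3 SD, cut at about 20% in these data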;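 note: 0% = DMSO wells while the 100% control is not disclosed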
sPLA2-III inh = Blocks human group III sPLA2 activity. Q9NZ20. QFRET BODIPY PC-A2 liposome hydrolysis, fluorescence. inhibition, % at 12.2 µM. 0.56% of 370,000 active. AID 743126;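 active = inhibition above mean plus 3 SD of compounds lying within the high and low control bounds, cut at about 19% in these data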;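 note: 0% = median of test compound wells and 100% = no enzyme DMSO wells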
Target sequence (Q9NZ20 whole entry, looked up): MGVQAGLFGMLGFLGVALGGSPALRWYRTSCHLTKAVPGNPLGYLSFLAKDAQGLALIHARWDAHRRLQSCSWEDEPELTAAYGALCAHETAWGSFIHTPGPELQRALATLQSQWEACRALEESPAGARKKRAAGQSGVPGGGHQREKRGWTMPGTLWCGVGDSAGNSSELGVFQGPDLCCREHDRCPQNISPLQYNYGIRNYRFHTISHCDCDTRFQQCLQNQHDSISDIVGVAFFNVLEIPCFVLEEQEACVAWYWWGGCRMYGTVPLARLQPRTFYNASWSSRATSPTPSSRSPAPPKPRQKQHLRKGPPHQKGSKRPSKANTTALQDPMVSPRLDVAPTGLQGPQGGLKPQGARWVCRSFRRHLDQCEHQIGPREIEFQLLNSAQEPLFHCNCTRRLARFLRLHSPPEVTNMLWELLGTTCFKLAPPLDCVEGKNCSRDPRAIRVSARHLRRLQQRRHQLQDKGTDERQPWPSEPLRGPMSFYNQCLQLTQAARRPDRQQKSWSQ
FAS TE block = inhibitors of human fatty acid synthase thioesterase domain. P49327. recombinant FAS-TE, OMFH fluorogenic substrate, fluorescence endpoint. inhibition, % at 15 µM. 0.67% of 360,000 active;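 active = compounds whose normalised, plate-corrected inhibition of enzyme fluorescence in the single-dose primary screen is 50% or more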;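 note: 0% = DMSO with enzyme and 100% = substrate without enzyme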
GRIN3A LBD mod = NR3A (human) ligand-binding domain modulation; 2.5% of 340,000 active; Tm shift relative to glycine control, % at 25 µM; AID 1259313; NR3A LBD differential scanning fluorimetry, Tm shift; 0% = protein alone, 100% = glycine-bound protein;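 active = melting temperature shift of at least 10% of the positive control shift, at one fixed dose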
ADAM17 inh = inhibits human ADAM17. recombinant ADAM17, EDANS/DABCYL FRET peptide cleavage. inhibition, % at 6.95 µM. 0.83% of 370,000 active. AID 720648;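 active = inhibition above the mean of compounds lying between control limits plus 3 SD, set per campaign, cut at about 8.5% in these data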;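 note: 0% = DMSO-only wells as the low control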
Starred values were filed as active, the others as inactive; x = no result shown. Most compounds without a hit are left out; they make up all but 4.3% or so of the library.

SMILES	ADAM10 inh	sPLA2-III inh	FAS TE block	GRIN3A LBD mod	ADAM17 inh
O=C(Nc1cc([N+](=O)[O-])ccc1N1CCOCC1)c1cccs1	2	4	3	-3	0
NNc1nc2c(Cl)ccc(Cl)c2s1	5	22*	-12	-9	-3
O=C(Nc1cccc(C(=O)O)c1)/C(=C/c1ccccc1)NC(=O)c1cccc(Br)c1	1	3	-2	0	-3
Oc1ccc(-c2[nH]ncc2-c2ccc(Cl)cc2)c(O)c1	3	-36	-140	12*	7
C=CCn1c(=NC(=O)c2ccc(S(=O)(=O)N3CCc4ccccc4C3)cc2)sc2cc(S(N)(=O)=O)ccc21	-207	-9	25	19*	-46
COC(=O)C1CN(Cc2cn(Cc3ccc(C)cc3)nn2)CCS(=O)(=O)N1Cc1ccc(Cl)cc1 (configuration not stated)	-1	-7	x	x	1
Cc1cccc(NC(=O)c2nc[nH]c2C(=O)NCc2ccccc2)c1	-57	-20	0	2	-9
COc1cc(/C=C/c2nc3ccccc3c(=O)[nH]2)cc(Br)c1O	-4	12	0	23*	-6
Cc1ccc(-n2nnnc2SCC(=O)NC2CCS(=O)(=O)C2)c(C)c1 (configuration not stated)	-7	3	-6	19*	-5
CCOC(=O)[C@]12CCCC=C1N(Cc1ccc(OC)cc1)C(=O)[C@@H]2CC(=O)N1CCN(C(=O)C2CC2)CC1	-3	-2	x	x	-7
O=S(=O)(N/N=C/c1c(F)cccc1Cl)c1ccccc1	2	3	-8	10*	1
CC(C)c1cc(C(C)C)c(S(=O)(=O)N2CCC(c3cn4ccccc4n3)CC2)c(C(C)C)c1	-1	-16	x	x	2
Cc1cccc(C)c1NC(=O)COC(=O)c1ccc2[nH]c3c(c2c1)CCCC3	-10	-10	1	6	-5
Cc1ccc(NC(=O)Nc2nc(-c3ccc(C)s3)cs2)cc1	8	-7	5	24*	-2
Cc1cc(NC(=O)COC(=O)C2CC(=O)N(c3ccc(C)c(Cl)c3)C2)no1 (configuration not stated)	-6	15	-2	21*	-3
COc1ccc(C(=O)N/N=C/c2ccc(OC)c(COc3ccc(F)cc3)c2)cc1	0	-8	16	6	3
O=C(CSc1ncc(-c2ccc(F)cc2)[nH]1)Nc1cccc(O)c1	0	-20	-3	16*	-2
COC(=O)c1cc(NC(=O)COC(=O)CCc2c[nH]c3ccccc23)cc(C(=O)OC)c1	-1	-10	0	11*	-5
Cc1ccc(-c2cc(C(=O)NN=Cc3c4ccccc4cc4ccccc34)[nH]n2)cc1C	-10	5	x	x	-4
Cc1ccc(S(=O)(=O)N2CCN(c3ncnc4scc(-c5ccc(F)cc5)c34)CC2)cc1	-3	0	40	-1	-2
CC(C)(C)c1ccc(-c2csc(N3CCC(C(N)=O)CC3)n2)cc1	15	10	x	x	3
CCCCCCCOC(=O)C1=C(C)Nc2ncnn2C1c1cccs1 (configuration not stated)	1	-3	1	0	0
COc1ccc(NC(=O)NNC(=O)CCn2nc(C)c([N+](=O)[O-])c2C)cc1OC	-3	1	x	x	0
O=C(CCCCCN1C(=O)CCC1=O)Nc1ccc(Br)cc1F	7	1	-8	11*	1
O=C(N/N=C/c1ccc(O)cc1)c1[nH]c2ccc(Br)cc2c1-c1ccccc1	-38	-20	18	29*	-7
SMILES	ADAM10 inh	sPLA2-III inh	FAS TE block	GRIN3A LBD mod	ADAM17 inh
CCOC(=O)c1cc(-c2ccccc2)sc1NC(=O)COC(=O)c1ccc(Cl)c(S(N)(=O)=O)c1	x	x	2	11*	x
Cc1ccc(N2CCN(CC3CC=CCC3)CC2)cc1 (configuration not stated)	4	10	-3	0	-2
Cc1cc(/C=N/NC(N)=S)c(C)n1-c1ccc(Cl)cc1	0	2	-11	0	0
COc1ccc(CN2C(=O)[C@@H]3Cc4c([nH]c5ccccc45)C(C)(C)N3C2=O)cc1	16	-26	21	12*	3
CCOC(=O)C1CCN(C(=O)C(C)(C)NC(=O)Nc2ccc3c(c2)CCC3)CC1	-6	9	x	x	-5
O=C(Nc1cccc(-c2csc(Nc3ccccc3)n2)c1)c1ccccc1	12	-14	32	11*	4
O=C(Nc1ccc(Cl)cc1C(F)(F)F)C(Sc1nnc(-c2cccs2)o1)c1ccccc1 (configuration not stated)	4	5	11	22*	1
N#Cc1ccc(C23CC4(C2)[C@H](CN(P(=O)(c2ccccc2)c2ccccc2)[C@@H]4c2ccccc2)C3c2ccc(Cl)nc2)cc1 (some centres not stated)	x	x	72*	-3	x
Cc1cc(Cl)ccc1OCC(=O)OCC(=O)NCCNC(=O)COC(=O)COc1ccc(Cl)cc1C	-3	-5	1	12*	3
Oc1ccc(-c2[nH]ncc2-c2ccc(Br)cc2)c(O)c1	11	-58	-133	7	3
CCCCC#CC(CC)NCc1ccc(OC)cc1OC (configuration not stated)	6	-8	x	x	1
COc1cc(NC(=O)c2ccc3snnc3c2)cc(OC)c1	-6	-11	8	19*	-5
CC(C)(N[C@@H](Cc1c[nH]c2ccccc12)C(=O)NCCCc1ccccc1)C(=O)NCc1ccccc1	11	-78	x	x	4
COc1ccc(CCN=C(N)NS(=O)(=O)c2ccc3ccccc3c2)cc1	10	-24	5	18*	6
Cc1cccc(C)c1NC(=O)C1C2C=CC(C2)C1C(=O)NCc1ccccn1 (configuration not stated)	-6	3	-11	1	-2
C=CCNC(C(=O)Nc1cccc(OC)c1)c1ccccc1 (configuration not stated)	-1	3	-4	15*	0
CN1C/C(=C/c2ccccc2)N2C(=O)C[C@@H](c3ccccc3)N=C12	-4	2	x	x	-3
Cc1cccc(NC(=O)CN(C)S(=O)(=O)c2ccc3c(c2)n(C)c(=O)c(=O)n3C)c1C	-8	6	1	13*	-4
Cc1nnsc1SCCNC(=O)Nc1ccc(Cl)cc1	13	-2	5	28*	-1
Cc1ccc(/C=N/NC(=O)c2nnn(-c3nonc3N)c2CSc2ccc(Cl)cc2)o1	8	-3	8	21*	2
CN1[C@H](Cc2ccccc2)COc2cccc(N3CCCC3)c2S1(=O)=O	-1	2	x	x	-3
O=C(Nc1nc2ccc(SC(F)F)cc2s1)c1ccc(NS(=O)(=O)c2ccc(F)c(F)c2)cc1	-147	-101	33	47*	-42
